Screening results (PubChem)
A selection: hits, their analogues and other compounds. The true share with any hit is near 7%.
IL1B secr inh: blocks inflammasome-driven IL-1 beta release | actives 4.7% (n = 360,000) | activity change, % at 57.5 µM | THP-1 LPS/ATP IL-1B secretion, AlphaLISA, 16 h; stronger effect = lower value; in the data active means activity change below about -50%; inconclusive means mostly about -30% to -49%; further: on the % scale 0 is the no-effect control and ±100 the full control effect
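Secreted IL-1B measured by AlphaLISA bead assay after 16 h compound exposure of THP-1 cells; compounds (final up to 57.5 uM) added 1 h before LPS (250 ng/mL) and ATP (1.25 mM) stimulation; lower signal means less secretion.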
DRD3 agonist: agonists of human D3 dopamine receptor; P35462; D3R DiscoveRx beta-arrestin cells, luminescence, 90 min; max activation, %; actives 0.58% (n = 410,000); AID 652048; in the data active means max activation above about 30%; further: 0% is about no effect
Target sequence (P35462 whole entry, looked up): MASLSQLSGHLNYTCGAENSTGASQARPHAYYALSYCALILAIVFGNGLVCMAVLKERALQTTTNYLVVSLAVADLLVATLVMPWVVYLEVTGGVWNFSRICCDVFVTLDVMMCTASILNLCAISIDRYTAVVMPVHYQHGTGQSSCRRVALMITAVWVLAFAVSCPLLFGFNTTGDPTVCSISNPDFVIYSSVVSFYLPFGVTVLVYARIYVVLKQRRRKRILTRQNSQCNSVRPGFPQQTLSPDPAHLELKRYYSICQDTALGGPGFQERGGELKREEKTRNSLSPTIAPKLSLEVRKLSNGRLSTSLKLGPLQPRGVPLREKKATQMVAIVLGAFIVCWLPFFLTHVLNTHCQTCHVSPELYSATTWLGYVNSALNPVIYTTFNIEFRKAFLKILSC
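Agonist mode: compounds and dopamine controls were applied to plated cells for 90 min at 37 degrees C after an overnight attachment at 1500 cells/well. Luminescent read-out followed 30 - 60 minutes at room temperature with DiscoveRx detection reagent.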
S2 tox: cell viability loss in ATXN counter-screen; Potency, µM (doses to about 56.7 µM), actives largely listed as cytotoxic; S2 cells (HEK-293 line with an ATXN2-luciferase reporter) viability, CellTiter-Fluor protease fluorescence, 24 h; actives 0.49% (n = 400,000); further: potency means the concentration at half of the fitted maximal effect; nearly all actives have a fitted effect of over 40% in size
D3 antag: D3 dopamine receptor (human) antagonism. actives 2.5% (n = 360,000). P35462. AID 652054. max response, negative = inhibition, %. D3R cells, DiscoveRx beta-arrestin luminescence, antagonist mode; stronger effect = lower value; in the data active means max response below about -50%; inconclusive means no clear call, values can overlap the other calls; further: on the % scale 0 is the no-effect control and ±100 the full control effect
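Cells expressing the human receptor were seeded at 1500 cells/well, incubated overnight at 37 degrees C in 5% CO2, then exposed to library compounds with dopamine controls for 90 minutes at 37 degrees C before luminescent detection.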
ATXN2 expr inh: ATXN2 expression inhibition; HEK-293 ATXN2-luciferase reporter, luminescence, 24 h; Potency, µM (top dose mostly 57 µM), without a hit: at the top dose activity change, negative = inhibition, hits mostly inhibitors; actives 0.72% (n = 360,000); AID 1745845; further: potency means the concentration at half of the fitted maximal effect; on the % scale 0 is the no-effect control and ±100 the full control effect; nearly all actives have a fitted effect of over 55% in size
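qHTS (up to 57 uM final) was run with 24 h compound exposure of reporter cells at 37 °C. Each well was multiplexed: SteadyGlo luminescence measured ATXN2-luciferase expression after a fluorogenic Gly-Phe-AFC viability readout (25 uM final).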
Integrin act MD: activates integrin-mediated alleviation for muscular dystrophy; alpha7betagal myoblasts, beta-gal FDG fluorescence, 48 h; Potency, µM (titrated, usually from 38.3 µM), without a hit: at the highest dose activation, actives largely listed as activators; actives 0.064% (n = 350,000); AID 624291;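 further: potency means the concentration at half of the fitted maximal effect; 100% = response of the positive control SU9516; nearly all actives have a fitted effect of over 60% in size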
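Alpha7betagal+/- myoblasts (passage 13) were plated 16-24 hr, then exposed to compounds (1:260 dilution of DMSO stock) for 48 hours at 37C. After MPER lysis, β-galactosidase reporter activity was read as FDG fluorescence (ex 480/em 540) after 30 minutes.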
The depositor's hits bear a star; i = inactive; ? = inconclusive; · = not tested or not shown; ! = not confirmed by another sample; [ ] = remark or other dose. Unless noted, the call rests on the fitted dose curve; in most records, active means well fitted curve in the direction sought with a large enough effect; inconclusive means small, poorly fitted or top-dose-only effect, or another doubt; inactive means no such curve, though single readings can be large; an effect the other way counts as inactive or inconclusive.

SMILES	IL1B secr inh	DRD3 agonist	S2 tox	D3 antag	ATXN2 expr inh	Integrin act MD
CCC(COC(=O)c1ccccc1)Oc1cc(NCc2ccccc2)c2ncn(C(C)C)c2c1 (centres undefined)	78.9	0.2	?	3.5	?	-44.1%
COc1cc(NC(=O)CN2C(=O)NC(c3ccccc3)(c3ccccc3)C2=O)c(C)cc1[N+](=O)[O-]	-4.5	1.4	i	-16.3	-10.3%	-26.7%
O=C1C(Cc2ccccc2)Nc2ncnc(N3CCN(c4ccccc4)CC3)c2N1Cc1ccc(Br)cc1 (centres undefined)	?	-55.4	?	-151.5*	5.5%	-34.2%
CCN(CCNCC(O)COc1ccccc1C(C)C)c1cccc(C)c1 (centres undefined)	-103.9*	-7.4	·	-16.2	?	-76.6%
O=C(NCc1ccc2c(c1)OCO2)c1[nH]c(C(F)(F)F)nc1-c1ccccc1	21.9	8.1	?	2.1	-0.3%	·
CN(C)c1ccc(C(c2ccc(N(C)C)cc2)C(O)c2ccccc2)cc1 (centres undefined)	-55.3*	4.3	?	7.6	9.1%	10.5%
COc1cc2cnc(-c3ccccc3)c(-c3cc(OC)c(OC)c(OC)c3)c2cc1OC	-50.8*	-8.3	i	-5.9	-15.5%	-37.3%
COCC(=O)N(C)CC1CCCN(CCc2ccccc2OC)C1 (centres undefined)	-1.7	-11.9	i	-64.1*	1.1%	-35.4%
CC(C)(C)NC(=O)[C@@H]1C[C@@H]2CCCC[C@@H]2CN1C[C@@H](O)[C@H](Cc1ccccc1)NC(=O)[C@H](CC(N)=O)NC(=O)c1ccc2ccccc2n1	-61.0*!	6.4	31.6µM*	26.6	?	·
O=C(Nc1cccc(S(=O)(=O)Nc2ccc(Cl)cc2)c1)c1cc2c(s1)CCCC2	-81.0*	6.1	?	-22.8	?	-36.8%
Cc1cc(O)c(C(C)C)cc1N=Nc1ccccc1C(=O)O	18.7	3.1	?	-19.4	5.6%	-27.5%
Nc1nnnn1/N=C/c1ccc(Cl)cc1	-9.3	-10.7	i	-24.0	4.1%	17.6%
CC(C)Cn1cc(C(=O)NCCCN2CCCC2=O)c2c3ccccc3n(C)c2c1=O	-6.6	-15.2	i	7.3	-2.7%	-14.0%[7.66 µM]
Cc1cccn2cc(CCNC(=O)c3cccs3)nc12	-11.8	-10.7	i	2.2	26.4%	0.8%
CC(C)[C@@H]1Cc2[nH][nH]c(=O)c2[C@H](CCc2ccccc2)O1	-1.7	-1.0	?	-14.1	-6.9%	·
CN1CCN(c2ccc(NC(=O)c3ccc(C#N)cc3F)cc2Cl)CC1	-11.1	-5.5	i	-56.9*	4.2%	?
O=C(CN1C(=O)NC(Cc2c[nH]c3ccccc23)C1=O)Nc1cccc(S(=O)(=O)N2CCCCCC2)c1 (centres undefined)	-55.0*	0.5	i	12.8	-20.3%	-19.8%
CC(C)OCCCN(C)C1CCN(S(=O)(=O)c2ccc(-c3cc(C(F)(F)F)no3)s2)CC1	?	-7.9	·	-84.2*	97.5%	-31.5%
COc1ccc(CCN(C)CCCC(C#N)(c2cc(OC)c(OC)c(OC)c2)C(C)C)cc1OC (centres undefined)	-24.1	-84.4	?	-57.3*	5.8%	·
OCCCN=c1cc(-c2ccccc2)oc2ccc(Cl)cc12	-102.3*	0.5	i	-12.5	?	-64.1%
COc1ccc(C(=O)NC2CC3CCCC(C2)N3Cc2ccccc2)cc1OC (centres undefined)	5.6	-24.9	i	-94.0*	-50.4%	5.3%
CCN=C1S/C(=C\c2ccc(OCC)c(OC)c2)C(=O)N1CC	-50.9*	0.3	i	3.0	-2.3%	-31.3%
COc1cc2ccccc2cc1C(=O)N(CCN(C)C)c1nc2c(C)cccc2s1	-61.2*	-17.4	i	-19.6	-17.6%	-21.3%
O=C(Nc1ccc(N2CCOCC2)cc1)c1cn2ccccc2n1	-13.6	-2.4	i	0.9	11.2µM*	5.8%
O=C(Cc1c(F)c(F)c(F)c(F)c1F)Nc1nc(-c2ccccc2)cs1	-79.3*	27.7	i	1.8	30.1%	7.3%
SMILES	IL1B secr inh	DRD3 agonist	S2 tox	D3 antag	ATXN2 expr inh	Integrin act MD
Cc1[nH]nc2ccc(-c3cncc(OC[C@@H](N)Cc4ccccc4)c3)cc12	·	·	·	·	3.06µM*	·
Cc1nc(N2CCN(c3ccccn3)CC2)c2c(C)c(C(=O)Nc3ccc(Cl)cc3)sc2n1	-58.1*	0.6	i	31.1	·	18.6%
OCCC1CN(Cc2ccc(-c3ccco3)cc2)CCN1Cc1ccsc1 (centres undefined)	-61.2*	-22.0	?	-27.2	-8.0%	10.2%
CCCn1nc(NC(=O)c2ccco2)c2cc3ccccc3nc21	-3.7	-1.1	·	-2.2	-19.1%	-17.3%
O=C(CSc1nc(=O)n(CCN2CCOCC2)c2c1CCC2)Nc1ccc(OC(F)(F)F)cc1	-74.7*	8.4	i	6.6	-28.4%	-13.3%
Clc1ccccc1-c1nnc(SCc2nc(-c3ccccc3)no2)n1-c1ccccc1	·	6.2	?	·	?	·
Cc1cc(=O)oc2c(C)c(OCC(=O)N3CCN(C(=O)C4COc5ccccc5O4)CC3)ccc12 (centres undefined)	-5.5	2.7	i	51.2	·	-17.0%
CC(=O)Nc1cccc(-c2ccnc3c2CC(C)(C(=O)Nc2ccc(F)c(Cl)c2)O3)c1 (centres undefined)	0.0	-9.1	i	-13.0	?	·
CCN(CC(=O)Nc1ccc(OC)cc1)C(=O)CSCC(=O)Nc1ccc(C)cc1	13.1	1.3	i	23.3	3.0%	14.9%
Cc1cc(N2CCOCC2)nc2ccc(NC(=S)NCc3ccc4c(c3)OCO4)cc12	-12.0	0.2	i	10.2	?	10µM*
CCC(C)(C)c1ccc(OCCCC[n+]2cccc(C)c2)c(C(C)(C)CC)c1	-179.9*	-6.3	?	-2.5	?	-71.0%
N#Cc1nc(COc2ccc(-c3ccccc3)cc2)oc1NCCCN1CCOCC1	?	-3.4	?	17.8	31.6µM*	-33.0%
O=C1CCCN1CCC1CCN(C2CC(=O)N(c3ccc(F)cc3)C2=O)CC1 (centres undefined)	20.3	3.0	i	-4.2	-1.8%	-7.5%
CCCN1CCN(c2ncnc3scc(C4COc5ccccc5O4)c23)CC1 (centres undefined)	?	-11.1	i	12.0	-1.0%[11.3 µM]	3.7%
CC(=O)Nc1cccc(-c2ccnc3c2CC(C)(C(=O)Nc2ccccc2)O3)c1 (centres undefined)	-21.6	2.6	i	1.1	5.1%	·
COc1ccc(C)cc1NC(=O)CSc1ccc(-c2ccccn2)nn1	i	-2.8	?	12.6	14.1µM*	-1.2%
O=C(NC1CCCCCC1)c1ccc(CS(=O)Cc2ccccc2Cl)o1 (centres undefined)	-54.2*	-7.3	i	-0.6	4.0%	-43.5%
C/C(=N\NC(=O)c1cc2ccccc2cc1O)c1ccccn1	69.8	-9.3	i	?	?	0.0%
O=C(c1ccc2c(c1)N(Cc1cccc(Cl)c1)C(=O)c1ccccc1S2(=O)=O)N1CCN(c2cccc(C(F)(F)F)c2)CC1	·	-10.6	·	·	·	·
Cc1ccc(C(=O)CSc2nnc(C)s2)cc1	-8.5	-3.7	i	-2.3	31.6%	-0.1%
C=CCn1c(=O)c2c(nc3n2CC(C)CN3c2cccc(OC)c2)n(C)c1=O (centres undefined)	-11.1	-9.8	i	-69.2*	7.0%	-36.3%
CCOC(=O)c1c(-c2ccccc2)oc2ccc(OCC)cc12	-24.9	13.7	i	16.9	-5.2%	-0.8%
